Assay outcomes (PubChem BioAssay)
AmpC inh detg = inhibitors of E. coli AmpC beta-lactamase with detergent | P00811 | AmpC hydrolysis of nitrocefin, absorbance 480 nm, 0.01% Triton | Potency, µM (doses to about 114 µM), for inactives: at the highest dose activity change, negative = inhibition, hits mostly inhibitors | actives 0.041% (n = 370,000) | AID 485294;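 also: 0% = no-compound wells and -100% = no-enzyme wells; nearly all actives have a fitted effect of over 25% in size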
Target sequence (P00811 whole entry, looked up): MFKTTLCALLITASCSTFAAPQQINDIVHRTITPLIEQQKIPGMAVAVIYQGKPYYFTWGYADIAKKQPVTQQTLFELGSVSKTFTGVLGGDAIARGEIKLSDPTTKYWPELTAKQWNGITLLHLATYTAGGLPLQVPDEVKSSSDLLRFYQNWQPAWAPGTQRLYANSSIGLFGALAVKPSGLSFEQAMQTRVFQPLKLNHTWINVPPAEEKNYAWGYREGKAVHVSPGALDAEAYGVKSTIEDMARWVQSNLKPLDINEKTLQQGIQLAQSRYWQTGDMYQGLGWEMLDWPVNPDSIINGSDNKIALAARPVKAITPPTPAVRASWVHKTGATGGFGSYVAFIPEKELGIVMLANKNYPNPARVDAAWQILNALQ
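AmpC (5.3 nM in the dispensed reagent) in 20 mM phosphate pH 7.0 with 0.01% (detergent screen) or 0.0001% Triton X-100 was preincubated with compounds for 15 min at room temperature. Nitrocefin was then added from an 800 uM solution, and hydrolysis was followed at 480 nm.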
Sm TGR block = S. mansoni TGR enzyme inhibition; Q962Y6; purified TGR, DTNB reduction, TNB absorbance 405 nm; Potency, µM (highest dose often 114 µM), inactives show at the highest dose activity change, negative = inhibition, most hits filed as inhibitors; actives 3% (n = 360,000); AID 485364; also: nearly all actives have a fitted effect of over 60% in size
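TGR 20 nM + NADPH 100 uM (dispensed conc.), cpd preinc 15 min RT; start with NADPH (500 uM addition) then DTNB (15 mM addition). Kinetic TNB absorbance, 405 nm filter. Four-parameter Hill fit across titration.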
AmpC inh no detg = blocks E. coli AmpC beta-lactamase in detergent-free assay; AID 485341; P00811; Potency, µM (highest dose often 57.1 µM), for inactives: at the top dose activity change, negative = inhibition, actives largely listed as inhibitors; actives 0.52% (n = 330,000); AmpC nitrocefin hydrolysis, absorbance 480 nm, 0.0001% Triton;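 also: plate controls were no compound for no effect and no enzyme for full effect; nearly all actives have a fitted effect of over 20% in size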
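AmpC (5.3 nM in the dispensed reagent) in 20 mM phosphate pH 7.0 with 0.01% (detergent screen) or 0.0001% Triton X-100 was preincubated with compounds for 15 min at room temperature. Nitrocefin was then added from an 800 uM solution, and hydrolysis was followed at 480 nm.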
* marks the source's active call; other numbers are inactive results; u = inconclusive; x = no result given. The list is not random: actives were taken first. Their share in the collection is about 3.3%. Calls follow the shape of the dose curve; as a rule, active = well fitted curve in the direction sought with a large enough effect; inconclusive = small, poorly fitted or top-dose-only effect, or another doubt; inactive = no such curve, though single readings can be large; an effect the other way counts as inactive or inconclusive. Unless noted, % is scaled to controls: 0 for no effect and ±100 for the full control effect; potency is read from the fitted curve at half-maximal effect.

SMILES	AmpC inh detg	Sm TGR block	AmpC inh no detg
CN(C)CCN(C(=O)CCS(=O)(=O)c1ccccc1)c1nc2c(F)cccc2s1	-4%	u	8%
COc1ccc(CCNC(=S)Nc2ccc(OC)cc2)cc1	-4%	-19%	-24%
CCn1c(CCCNC(=O)c2ccc(F)cc2)nc2ccccc21	u	0%	35µM*
CN(C)c1oc(-c2ccco2)nc1S(=O)(=O)c1ccc(Br)cc1	4%	u	-3%
O=C(NCc1ccc(F)cc1)c1ccc(S(=O)(=O)N2CCCCC2)cc1	1%	-6%	-39%
Cc1nc(-c2nnc(SCC(=O)Nc3cc(Cl)cc(Cl)c3)n2C)cs1	6%	2%	-12%
CCOc1cccc(N2C(=O)CC(NNC(=O)c3ccc(Br)o3)C2=O)c1 (stereo not given)	2%	25µM*	-22%
O=C1Nc2ccccc2C1Cc1ccc(OC(F)(F)F)cc1 (stereo not given)	-12%	-6%	-2%
CCn1c(Cc2c(C)[nH]c3ccccc23)nnc1SCC(N)=O	0%	45µM*	-6%
CCCCSCCCNC(=O)CS(=O)Cc1nc(-c2cccc(C)c2)oc1C (stereo not given)	3%	45µM*	206%
N#CC1=C(N)OC2=C(CN(Cc3ccccc3)C/C2=C\c2cccnc2)C1c1cccnc1 (stereo not given)	-5%	22µM*	-1%
O=C(Nc1ccc(-c2csc(Nc3ccccc3)n2)cc1)c1cccc(C(F)(F)F)c1	2%	-3%	3.5µM*
COc1cc(C2C(C#N)=C(SC)NC3=C2C(=O)CCC3)ccc1O (stereo not given)	0%	-19%	-10%
Cc1ccc(-c2cc(C(F)F)n3ncc(C(=O)N4CCCc5ccccc54)c3n2)cc1	-7%	2%	-22%
O=C(Nc1ccccc1)c1ccc(S(=O)(=O)NCc2ccco2)cc1	-7%	u	-35%
CSc1sc(C)cc1C1C(C#N)=C(N)N(c2cccnc2)C2=C1C(=O)CC(C)(C)C2 (stereo not given)	0%	-17%	36%
O=c1c(Br)c(N2CCCC2)cnn1-c1ccccc1	-1%	1%	-11%
CC(OC(=O)c1cccs1)C(=O)NC1CCCCC1C (stereo not given)	u	-12%	-6%
O=C(Oc1ccc(-c2nnco2)cc1)N(c1ccccc1)c1ccccc1	-7%	7%	42%
NS(=O)(=O)c1ccc(NC(=S)Nc2ccc(S(=O)(=O)N3CCCC3)cc2)cc1	-9%	25µM*	-24%
CS(=O)(=O)c1ccc(C(=O)Nc2ccccc2Cl)cc1	-5%	5%	-4%
O=C(COC(=O)/C=C/c1ccc(F)cc1)NCc1ccco1	-7%	3%	-17%
CC(COc1cccc2ccccc12)CN1CCN(C)CC1 (stereo not given)	u	25µM*	33%
CCc1ccc(C(=O)CN2C(=O)NC(C)(c3ccc(C)cc3)C2=O)cc1 (stereo not given)	u	-15%	-18%
CN1CCN(C(=O)C2=C[C@@H](c3csc4ccccc34)C[C@@H](OCCCCO)O2)CC1	8%	45µM*	143%
SMILES	AmpC inh detg	Sm TGR block	AmpC inh no detg
CC(=O)Nc1ccc2nc(CN3CCN(CC=C(C)C)C(CCO)C3)ccc2c1 (stereo not given)	7%	20µM*	1%
NNC(=O)c1ccc2[nH]c3c(c2c1)CCCC3	1%	0%	25µM*
COc1ccc(-n2c(C)cc(C(=O)CN3C(=O)c4ccccc4C3=O)c2C)cc1	5%	5%	-7%
CCC1=NN2C(=N)/C(=C\c3cccn3-c3c(C)cccc3C)C(=O)N=C2S1	u	10%	-37%
CC(OC(=O)c1ccc2c(=O)n3c(nc2c1)CCC3)C(=O)NC1CCCCC1C (stereo not given)	-4%	6%	-4%
O=C1C=CC(O)(c2cc(=O)c3c(O)cc(O)cc3o2)C=C1	u	35µM*	-19%
CC(C)(C)[C@@H]1C=C(C(=O)NCc2ccccc2)O[C@H](OCc2ccc(CO)cc2)C1	-5%	-20%	22%
Cc1ccc(CSCc2ccc(C(=O)NC3CC3)o2)cc1	7%	-5%	17%
COc1ccccc1-c1c(C)nn2c(C)cc(C)nc12	u	3%	10µM*
Cc1cc(Br)ccc1NC(=O)c1sc2nc3n(c(=O)c2c1C)CCCC3	22%	22µM*	x
Cc1ccc(S(=O)(=O)N(CC(=O)Nc2ccc3c(c2)OCO3)c2cc(Cl)cc(Cl)c2)cc1	14%	4%	x
